PubChem BioAssay (EPA / NIEHS)
Results filed as inconclusive are left out. Calls of active or inactive are those of the source. Rule for the calls: active = hit-call score of the fitted dose curve at least 0.9, where 1 is the maximum; inconclusive = response in the unintended direction; inactive = score below 0.9.

Experiments:
[1] = target: bovine Estrogen Receptor (ER), ESR1 (gene 407238) (UniProt P49884); assay: NVS_NR_bER: NovaScreen (NVS) Nuclear Receptor Binding Assay for bovine Estrogen Receptor (ER) (AID 2283345);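 note: actives lower the bound radioligand count which means they displace the ER ligand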
Chain of bovine Estrogen Receptor (ER), ESR1 (gene 407238) (P49884 whole entry, looked up): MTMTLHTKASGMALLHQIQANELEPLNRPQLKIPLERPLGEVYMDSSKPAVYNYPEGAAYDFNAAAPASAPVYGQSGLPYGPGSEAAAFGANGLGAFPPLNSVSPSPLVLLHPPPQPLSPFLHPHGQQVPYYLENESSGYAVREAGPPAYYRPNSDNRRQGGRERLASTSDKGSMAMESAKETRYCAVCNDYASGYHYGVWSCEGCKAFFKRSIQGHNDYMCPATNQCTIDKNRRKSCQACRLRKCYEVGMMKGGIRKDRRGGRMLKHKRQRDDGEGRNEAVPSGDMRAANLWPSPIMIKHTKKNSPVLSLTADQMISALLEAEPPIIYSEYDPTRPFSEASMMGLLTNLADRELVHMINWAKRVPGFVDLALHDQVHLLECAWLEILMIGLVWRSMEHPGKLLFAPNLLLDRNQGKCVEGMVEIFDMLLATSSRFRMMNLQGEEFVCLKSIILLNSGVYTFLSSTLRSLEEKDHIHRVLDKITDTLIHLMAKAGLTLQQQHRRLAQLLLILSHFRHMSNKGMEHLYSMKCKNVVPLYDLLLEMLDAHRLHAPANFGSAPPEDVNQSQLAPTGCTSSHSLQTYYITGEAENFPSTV
How it was run: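 Cell-free radioligand binding with receptor from bovine uterine membranes, read by scintillation counting 18 h after dosing. Loss of specific binding was scored against DMSO; primary screen at 25 uM in duplicate, actives then run as concentration series.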

[2] = target: chimpanzee Androgen Receptor (AR), AR (gene 747460) (UniProt O97775); assay: NVS_NR_cAR: NovaScreen (NVS) Nuclear Receptor Binding Assay for chimpanzee Androgen Receptor (AR) (AID 2283346);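 note: radioligand displacement from AR measured by scintillation counting in a cell-free assay; a loss of bound radioligand signal versus DMSO counts as binding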
Chain of chimpanzee Androgen Receptor (AR), AR (gene 747460) (O97775 whole entry, looked up): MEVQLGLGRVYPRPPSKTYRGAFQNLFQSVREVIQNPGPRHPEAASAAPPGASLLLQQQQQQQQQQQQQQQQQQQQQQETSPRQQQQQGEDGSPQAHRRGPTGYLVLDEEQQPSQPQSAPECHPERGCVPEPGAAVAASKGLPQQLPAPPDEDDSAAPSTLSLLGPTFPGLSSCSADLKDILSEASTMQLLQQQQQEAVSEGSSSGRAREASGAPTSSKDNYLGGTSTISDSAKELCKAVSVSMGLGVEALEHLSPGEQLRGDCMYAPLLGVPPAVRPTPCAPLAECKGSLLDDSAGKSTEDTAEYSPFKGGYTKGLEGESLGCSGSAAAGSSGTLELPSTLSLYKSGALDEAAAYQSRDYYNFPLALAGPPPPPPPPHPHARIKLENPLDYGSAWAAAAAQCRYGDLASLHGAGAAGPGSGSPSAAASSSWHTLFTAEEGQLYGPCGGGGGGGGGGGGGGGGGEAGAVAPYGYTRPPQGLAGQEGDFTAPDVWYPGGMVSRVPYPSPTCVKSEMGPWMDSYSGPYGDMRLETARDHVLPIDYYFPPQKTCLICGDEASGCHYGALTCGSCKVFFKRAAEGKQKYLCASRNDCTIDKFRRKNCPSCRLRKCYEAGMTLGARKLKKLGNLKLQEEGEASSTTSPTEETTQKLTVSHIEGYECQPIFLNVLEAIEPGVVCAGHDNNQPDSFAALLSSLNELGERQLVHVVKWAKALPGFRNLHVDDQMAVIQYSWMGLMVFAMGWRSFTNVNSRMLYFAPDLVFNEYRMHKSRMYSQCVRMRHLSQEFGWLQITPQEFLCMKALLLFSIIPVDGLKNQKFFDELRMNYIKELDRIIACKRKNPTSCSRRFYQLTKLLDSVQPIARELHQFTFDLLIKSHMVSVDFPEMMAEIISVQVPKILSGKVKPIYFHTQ
How it was run: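 Cell-free competition binding with insect-cell (Sf9/Sf21) extracted chimpanzee AR; scintillation signal from lysate at 72 h. Screened in duplicate at 25 uM, then concentration-response for actives; fitting relative to DMSO.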

[3] = target: Estrogen receptor beta (Homo sapiens) (UniProt Q92731); assay: OT_ER_ERbERb_0480: Odyssey Thera (OT) 8-hour HEK293T Protein-Complementation Assay for Estrogen Receptor-beta/-beta Homodimer (AID 2283357);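 note: active means signal gain over DMSO baseline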
Chain of Estrogen receptor beta (Homo sapiens) (Q92731 whole entry, looked up, the tested form may be a part): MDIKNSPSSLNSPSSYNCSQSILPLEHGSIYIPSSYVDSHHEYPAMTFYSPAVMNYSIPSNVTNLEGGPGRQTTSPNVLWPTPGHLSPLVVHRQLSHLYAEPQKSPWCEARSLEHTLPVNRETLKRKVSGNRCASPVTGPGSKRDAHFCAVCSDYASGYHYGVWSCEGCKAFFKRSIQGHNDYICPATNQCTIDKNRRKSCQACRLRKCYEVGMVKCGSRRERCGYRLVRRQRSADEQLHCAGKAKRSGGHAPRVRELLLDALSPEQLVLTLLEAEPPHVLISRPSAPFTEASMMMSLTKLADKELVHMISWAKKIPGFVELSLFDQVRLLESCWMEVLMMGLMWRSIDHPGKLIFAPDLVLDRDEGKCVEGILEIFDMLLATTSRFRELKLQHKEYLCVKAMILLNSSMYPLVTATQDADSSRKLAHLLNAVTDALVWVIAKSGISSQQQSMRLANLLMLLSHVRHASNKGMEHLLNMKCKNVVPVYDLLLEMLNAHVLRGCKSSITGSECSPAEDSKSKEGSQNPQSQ
How it was run: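 ER-beta LBD homodimer PCA stably expressed in HEK293T; 8 h compound exposure, then formaldehyde fixation and Draq5 staining. Gain in nuclear/cytoplasmic fluorescence intensity versus DMSO vehicle, read on laser scanning cytometer.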

NCBI gene 100848466 = assay: NVS_NR_bPR: NovaScreen (NVS) Nuclear Receptor Binding Assay for bovine Progextron Receptor (PR) (AID 2283343);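 for AC50: actives lower bound radioligand signal below DMSO meaning displacement of the label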
How it was run: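 Competitive radioligand binding with membranes from bovine uterus, scintillation read-out at 18 h post-dose. Compounds first tested in duplicate at 25 uM, then actives in concentration series; loss-of-signal relative to DMSO.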

[4] = system: guinea pig Histamine Receptor (H2), gene 100729734; assay: NVS_GPCR_gH2: NovaScreen (NVS) G Protein-Coupled Receptor Assay for guinea pig Histamine Receptor (H2) (AID 2283342)
How it was run: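 Guinea pig striatal membrane preparation with specific radioligand; bound counts measured by filtration and scintillation 1 h post-dosing, DMSO as baseline. Chemicals passing a 25 uM duplicate screen were titrated to a 50 uM maximum.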

[5] = target: Estrogen receptor (Homo sapiens) (UniProt P03372); assay: NVS_NR_hER: NovaScreen (NVS) Nuclear Receptor Binding Assay for human Estrogen Receptor (ER) (AID 2283348)
Chain of Estrogen receptor (Homo sapiens) (P03372 whole entry, looked up, the tested form may be a part): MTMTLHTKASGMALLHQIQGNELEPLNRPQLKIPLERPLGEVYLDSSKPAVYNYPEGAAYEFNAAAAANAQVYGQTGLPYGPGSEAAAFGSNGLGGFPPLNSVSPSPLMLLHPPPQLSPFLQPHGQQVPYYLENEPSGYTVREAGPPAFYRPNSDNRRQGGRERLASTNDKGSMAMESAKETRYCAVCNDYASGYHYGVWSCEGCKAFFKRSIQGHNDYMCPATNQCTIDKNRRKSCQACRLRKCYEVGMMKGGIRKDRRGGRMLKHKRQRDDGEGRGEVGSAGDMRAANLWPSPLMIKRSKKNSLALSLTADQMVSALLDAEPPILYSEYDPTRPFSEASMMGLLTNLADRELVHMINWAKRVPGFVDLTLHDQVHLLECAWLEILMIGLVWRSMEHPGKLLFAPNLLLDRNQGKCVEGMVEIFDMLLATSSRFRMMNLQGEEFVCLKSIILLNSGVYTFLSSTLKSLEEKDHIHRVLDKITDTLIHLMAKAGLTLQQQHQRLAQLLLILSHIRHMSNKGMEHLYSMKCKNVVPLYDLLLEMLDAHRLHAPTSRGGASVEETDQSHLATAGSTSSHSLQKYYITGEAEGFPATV
How it was run: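 Cell-free MCF7-derived ER preparation, specific radioligand displaced by test compound, read by scintillation counting 18 h post-dosing. Duplicate single-point 25 uM screen, then concentration-response confirmation; DMSO baseline.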

[6] = target: Estrogen receptor (Homo sapiens) (UniProt P03372); assay: OT_ER_ERaERa_0480: Odyssey Thera (OT) 8-hour HEK293T Protein-Complementation Assay for Estrogen Receptor-alpha/-alpha Homodimer (AID 2283351);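 note: rise in fluorescence from reassembled reporter fragments on ERα LBD homodimer in nucleus or whole cell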
How it was run: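 HEK293T cells stably expressing a PCA pair of ER alpha LBD (residues 310-547) were dosed for 8 hours. The gain in fluorescence intensity, nuclear for agonists and whole-cell for antagonists, was measured by laser scanning cytometry against DMSO vehicle.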

[7] = target: Androgen Receptor/SRC-1 Co-activator, AR (gene 367) (UniProt P10275); assay: OT_AR_ARSRC1_0960: Odyssey Thera (OT) 16-hour HEK293T Protein-Complementation Assay for Androgen Receptor/SRC-1 Co-activator (AID 2283353);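 note: actives raise the signal above DMSO so potency reflects increased AR and SRC-1 complex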
Chain of Androgen Receptor/SRC-1 Co-activator, AR (gene 367) (P10275 whole entry, looked up): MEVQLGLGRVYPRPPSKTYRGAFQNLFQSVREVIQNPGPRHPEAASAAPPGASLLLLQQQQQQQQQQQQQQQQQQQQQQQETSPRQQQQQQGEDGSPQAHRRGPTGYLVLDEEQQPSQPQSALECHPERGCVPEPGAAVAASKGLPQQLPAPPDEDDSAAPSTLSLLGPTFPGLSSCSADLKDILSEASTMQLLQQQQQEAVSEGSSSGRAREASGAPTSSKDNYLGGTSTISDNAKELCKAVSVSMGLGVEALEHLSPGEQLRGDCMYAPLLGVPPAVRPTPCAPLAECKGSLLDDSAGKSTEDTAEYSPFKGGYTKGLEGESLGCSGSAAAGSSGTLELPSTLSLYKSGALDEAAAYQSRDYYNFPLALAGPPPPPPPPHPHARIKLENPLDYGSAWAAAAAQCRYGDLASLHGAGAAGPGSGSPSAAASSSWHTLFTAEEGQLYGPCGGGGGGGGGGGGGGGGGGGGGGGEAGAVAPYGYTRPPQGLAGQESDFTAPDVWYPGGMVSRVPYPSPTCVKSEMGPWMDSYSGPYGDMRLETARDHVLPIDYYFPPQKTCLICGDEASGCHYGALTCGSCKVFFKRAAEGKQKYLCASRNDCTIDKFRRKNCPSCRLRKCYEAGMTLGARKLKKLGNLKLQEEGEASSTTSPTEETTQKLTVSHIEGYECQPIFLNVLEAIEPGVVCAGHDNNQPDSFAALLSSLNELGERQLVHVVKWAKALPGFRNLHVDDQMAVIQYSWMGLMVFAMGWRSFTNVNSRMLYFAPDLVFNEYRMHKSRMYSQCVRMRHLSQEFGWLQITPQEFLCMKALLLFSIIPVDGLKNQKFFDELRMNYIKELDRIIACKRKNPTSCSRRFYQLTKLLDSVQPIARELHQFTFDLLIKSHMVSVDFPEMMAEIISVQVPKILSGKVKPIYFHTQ
How it was run: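 Endpoint is gain-of-signal N/C fluorescence ratio in the 488 nm channel versus DMSO, from at least 400 cells per image, measured 16 h post-dosing. Cells: HEK293T stably carrying split-Venus AR/SRC-1 complementation constructs.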

[8] = target: Androgen Receptor/SRC-1 Co-activator, AR (gene 367) (UniProt P10275); assay: OT_AR_ARSRC1_0480: Odyssey Thera (OT) 8-hour HEK293T Protein-Complementation Assay for Androgen Receptor/SRC-1 Co-activator (AID 2283354);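 note: hits raise the complementation signal above DMSO so AC50 marks enhancers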
How it was run: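 Reconstituted split-Venus YFP signal from AR–SRC-1 interaction, read by imaging 8 h post-dose in stable HEK293T lines. The 488 nm nucleus-to-cytoplasm ratio (≥400 cells/image) was fitted upward against DMSO.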

[9] = target: T1, Estrogen receptor (Homo sapiens) + Estrogen receptor beta (Homo sapiens) (UniProt P03372+Q92731); assay: OT_ER_ERaERb_1440: Odyssey Thera (OT) 24-hour HEK293T Protein-Complementation Assay for Estrogen Receptor-alpha/-beta Homodimer (AID 2283356);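 note: heteromer of ER alpha and ER beta binding domains; hits raise reporter fluorescence and both agonists and antagonists give an increase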
T1 sequence (P03372 whole entry, looked up, the tested form may be a part): as the sequence (P03372 whole entry, looked up, the tested form may be a part) above
T1 sequence (Q92731 whole entry, looked up, the tested form may be a part): as the sequence (Q92731 whole entry, looked up, the tested form may be a part) above
How it was run: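 HEK293T stably expressing a PCA of ER alpha LBD (aa 310-547) and ER beta LBD (aa 263-489). After 24 h compound exposure, mean fluorescence intensity in nucleus (agonists) or nucleus and cytoplasm (antagonists) measured by laser scanning cytometry versus vehicle.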

[10] = target: Estrogen receptor (Homo sapiens) (UniProt P03372); assay: OT_ER_ERaERa_1440: Odyssey Thera (OT) 24-hour HEK293T Protein-Complementation Assay for Estrogen Receptor-alpha/-alpha Homodimer (AID 2283349);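 note: hits raise fluorescence above DMSO for agonists and antagonists alike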
How it was run: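 HEK293T, stable ERα LBD (aa 310-547) homodimer PCA; 24 h compound exposure; mean fluorescence intensity (nuclear for agonists, nuclear plus cytoplasmic for antagonists) vs vehicle; positive fitting direction, DMSO baseline.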

[11] = target: T1, Estrogen receptor (Homo sapiens) + Estrogen receptor beta (Homo sapiens); assay: OT_ER_ERaERb_0480: Odyssey Thera (OT) 8-hour HEK293T Protein-Complementation Assay for Estrogen Receptor-alpha/-beta Heterodimer (AID 2283352)
How it was run: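 HEK293T protein-fragment complementation assay of ER-alpha/ER-beta LBD heterodimerisation, read 8 h after dosing. Mean nuclear/cytoplasmic fluorescence intensity measured by laser scanning cytometry; gain of signal fitted relative to DMSO.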

[12] = target: human Thyroid Receptor Alpha (TRa), THRA (gene 7067) (UniProt P10827); assay: NVS_NR_hTRa_Antagonist: NovaScreen (NVS) Nuclear Receptor Binding Assay for human Thyroid Receptor Alpha Antagonism (TRa) (AID 2283362);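 note: activity is loss of signal relative to DMSO baseline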
How it was run: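 Cell-free AlphaLISA chemiluminescent binding read 1 h after dosing, antagonist mode; signal loss versus DMSO baseline. Primary screen in duplicate at 25 uM, then concentration series for actives.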

[13] = target: human Peroxisome Proliferator-activated Receptor alpha (PPARa), PPARA (gene 5465) (UniProt Q07869); assay: NVS_NR_hPPARa: NovaScreen (NVS) Nuclear Receptor Binding Assay for human Peroxisome Proliferator-activated Receptor alpha (PPARa) (AID 2283359);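 note: activity means loss of TR-FRET signal versus DMSO baseline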
How it was run: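 Loss of TR-FRET binding signal relative to DMSO was measured 1 h after chemical addition to extracted receptor protein. Chemicals were first tested in duplicate at 25 uM, and actives were followed up in concentration series.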

PGR (gene 5241) = PGR (gene 5241) (UniProt P06401); assay: NVS_NR_hPR: NovaScreen (NVS) Nuclear Receptor Binding Assay for human Progestron Receptor (PR) (AID 2283360);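 note: active means loss of bound radioligand signal versus DMSO baseline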
How it was run: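 Cell-free radioligand binding using receptor protein extracted from T47D cells, read by scintillation counting 18 hours after dosing. Loss of signal relative to DMSO baseline indicates displacement; primary screen single concentration 25 uM in duplicate, actives followed in concentration series.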

With `O=[N+]([O-])c1ccc2c3c(cccc13)CC2` as the molecule, how does the outcome [1] read?
Its outcome is “inactive”.

`C[C@]12CC[C@H](O)CC1=CC[C@@H]1[C@@H]2CC[C@]2(C)C(=O)CC[C@@H]12` was tested. Which AC50 [1] did it give?
The AC50 was 3.16 µM (active).

What about the AC50 [2] of the same molecule?
Its AC50 is 1.88 µM (active).

What about the AC50 [3] of the same molecule?
Its AC50 is 3.91 µM (active).

What does the source list for `ClCC(Cl)CCl`?
outcome (NCBI gene 100848466): inactive; outcome [1]: inactive

Which results are given for `CC(=O)[O][Hg][c]1ccccc1`?
AC50 [4]: 11.4 µM (active); AC50 [2]: 29.1 µM (active); outcome [5]: inactive; outcome [6]: inactive; AC50 [7]: 1.86 µM (active); AC50 [8]: 3.4 µM (active); outcome [9]: inactive; outcome [3]: inactive

How did the AC50 [1] turn out when `C[C@H]1CCCC(=O)CCC/C=C/c2cc(O)cc(O)c2C(=O)O1` was run?
The AC50 was 0.0119 µM (active).

And the AC50 [5]?
The AC50 was 0.00245 µM (active).

What about the AC50 [10] of the same molecule?
The AC50 was 0.46 µM (active).

What about the AC50 [6] of the same molecule?
The AC50 was 0.291 µM (active).

And the AC50 [11]?
The AC50 was 0.0558 µM (active).

What about the outcome [7] of the same molecule?
The outcome was “inactive”.

What about the outcome [8] of the same molecule?
The outcome was “inactive”.

What about the AC50 [9] of the same molecule?
Its AC50 is 0.24 µM (active).

What about the AC50 [3] of the same molecule?
Its AC50 is 0.0845 µM (active).

Which results are given for `CCN1CCC2(CC1)COc1cc3c(cc12)N(C(=O)c1ccc(-c2ccc(-c4nnc(C)o4)cc2C)cc1)CC3`?
AC50 [4]: 11.6 µM (active); AC50 [2]: 16.8 µM (active); AC50 [7]: 7.04 µM (active); AC50 [8]: 11.7 µM (active); outcome [9]: inactive; outcome [3]: inactive

What does the source list for `NNC(=S)NN`?
outcome [1]: inactive; outcome [5]: inactive; outcome [6]: inactive; outcome [9]: inactive; outcome [3]: inactive; AC50 [12]: 25.4 µM (active)

How did the outcome [1] turn out when `NC(=O)O` was run?
The outcome was “inactive”.

And the outcome [10]?
The outcome was “inactive”.

What about the outcome [6] of the same molecule?
The outcome was “inactive”.

What does the source list for `COP(=S)(OC)Oc1ccc(Sc2ccc(OP(=S)(OC)OC)cc2)cc1`?
outcome [1]: inactive; outcome [2]: inactive; AC50 [5]: 1.73 µM (active); outcome [6]: inactive; outcome [11]: inactive; outcome [7]: inactive; outcome [8]: inactive; AC50 [9]: 48.4 µM (active); outcome [3]: inactive; AC50 [13]: 12.7 µM (active)

How did the outcome [1] turn out when `O=[N+]([O-])c1c(Cl)c(Cl)cc(Cl)c1Cl` was run?
Its outcome is “inactive”.

For `O=S(=O)(c1ccc(Cl)cc1)c1ccc(Cl)cc1`, which outcome [1] is on record?
The outcome was “inactive”.

What about the outcome [6] of the same molecule?
Its outcome is “inactive”.

What about the outcome [11] of the same molecule?
Its outcome is “inactive”.

And the outcome [9]?
Its outcome is “inactive”.

And the outcome [3]?
The outcome was “inactive”.

Which AC50 [4] does the source give for `CCC(=O)C(CC(C)N(C)C)(c1ccccc1)c1ccccc1` (centres undefined) here?
The AC50 was 4.02 µM (active).

What about the outcome [10] of the same molecule?
Its outcome is “inactive”.

And the outcome [6]?
The outcome was “inactive”.

What about the outcome [11] of the same molecule?
The outcome was “inactive”.

What about the outcome [7] of the same molecule?
Its outcome is “inactive”.

What about the outcome [9] of the same molecule?
The outcome was “inactive”.

What about the outcome [3] of the same molecule?
The outcome was “inactive”.

Which results are given for `COP(=S)(OC)Oc1cc(Cl)c(Br)cc1Cl`?
outcome [1]: inactive; outcome [5]: inactive

With `C=C(C)C(=O)[O][Sn]([CH2]CCC)([CH2]CCC)[CH2]CCC` as the molecule, how does the AC50 [4] read?
The AC50 was 2.23 µM (active).

And the AC50 (NCBI gene 100848466)?
The AC50 was 3.89 µM (active).

What about the outcome [1] of the same molecule?
The outcome was “inactive”.

What about the AC50 [2] of the same molecule?
The AC50 was 12.1 µM (active).

What about the outcome [5] of the same molecule?
The outcome was “inactive”.

What about the outcome [6] of the same molecule?
The outcome was “inactive”.

What about the outcome [11] of the same molecule?
The outcome was “inactive”.

What about the outcome [9] of the same molecule?
The outcome was “inactive”.

And the outcome [3]?
The outcome was “inactive”.

And the outcome [13]?
The outcome was “inactive”.

What about the AC50 (PGR (gene 5241)) of the same molecule?
Its AC50 is 3.42 µM (active).
